Reference: PubChem BioAssay (NCI)
Compounds without any hit were thinned out: in the full panel of roughly 83,000, 20% have a hit.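 Results are percent growth after 48 hours of single-concentration exposure. 100 means growth as in untreated cells, lower positive values show inhibition; negative values down to -100 show cell death.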 Unmarked numbers belong to inactive results. The source made the active and inactive calls. The calls were made as follows: active = growth percent below 10; inactive = the rest.

How the values were obtained:
Experiment in all cases: NCI-60 one-dose screen, 48 h (100 = growth as untreated, 0 = no growth, -100 = all killed)
Conditions in all cases: 10 µM unless noted
SK-MEL-2 melanoma = system: SK-MEL-2 melanoma
EKVX NSCLC = system: EKVX NSCLC
SN12C renal = system: SN12C renal
UO-31 renal = system: UO-31 renal
TK-10 renal = system: TK-10 renal
ACHN renal = system: ACHN renal
A498 renal = system: A498 renal
CCRF-CEM leukemia = system: CCRF-CEM leukemia
MOLT-4 leukemia = system: MOLT-4 leukemia

SMILES | growth (SK-MEL-2 melanoma) | growth (EKVX NSCLC) | growth (SN12C renal) | growth (UO-31 renal) | growth (TK-10 renal) | growth (ACHN renal) | growth (A498 renal) | growth (CCRF-CEM leukemia) | growth (MOLT-4 leukemia)
COc1cc(NC(C)CCCN2C(=O)c3ccccc3C2=O)c2nc(C)ccc2c1OC (stereo unspecified) | 96.8% | 96.3% | 92.1% | 98.1% | 98.8% | 99.5% | 97.5% | -56.3% (active) | 73.6%
Cc1cccc(NCS(=O)(=O)O)c1 | 109% | 98.7% | 112% | 93% | 98.5% | 107% | 111% | 102% | 102%
O=C(O)c1ccccc1C(=O)c1ccc(I)cc1 | 91.2% | 97.5% | 104% | 99.4% | 95.6% | 104% | 115% | 99.9% | 
CC(=O)N1N=C(CCC(=O)c2nc3ccc([N+](=O)[O-])cc3[nH]2)OC1c1ccc(O)cc1 (stereo unspecified) | 57.4% | 92.5% | 109% | 80.9% | 113% | 106% | 104% | 114% | 
CCCCn1c(-c2cccc(OC)c2)nc2cc(OC)c(OC)cc2c1=O | 101% | 70.8% | 98.1% | 80.6% | 215% | 97.8% | 110% | -22.6% (active) | 69.8%
c1nc(SC2=NCCN2)c2[nH]cnc2n1 | 38.8% | 88.7% | 78.7% | 40.6% | 22.6% | 54.2% | 92.8% | 31.3% | 
COc1ccc(OC)c(NCC(=O)n2nc(/C=C\c3ccc(O)c(OC)c3)cc2/C=C\c2ccc(O)c(OC)c2)c1 | 0.648% (active) | 28.7% | 21.5% | 5.1% (active) | 16.4% | 18.6% | 34.1% | 5.46% (active) | 7.73% (active)
COC(=O)c1oc2c(C(C)=O)c(OCCN3CCCCC3)ccc2c1C | 88.7% | 113% | 119% | 84.5% | 92.1% | 108% | 131% | 50.5% | 
Clc1ccc(CN2COc3c(ccc4cccnc34)C2)cc1Cl | 11.8% | 1.43% (active) | 19.4% | -55.4% (active) | 25.9% | 4.57% (active) | 52.8% | -11.1% (active) | 
CCn1cc(/C=C2\Oc3cc(OCC#N)ccc3C2=O)c2cc(OC)ccc21 | 37.5% | 47.8% | 42.4% | 45.7% | 74.2% | 54.2% | 62.4% | 9.65% (active) | 
COc1cc2nc(C(=O)N3CCCCC3)cc(Nc3ccccc3)c2cc1OC | 99.5% | 97.3% | 98.9% | 82.4% | 98.6% | 96.4% | 91% | 101% | 97.3%
COc1cc2c(/C=C3/C(=O)Nc4ccc(O)cc43)c(Cl)n(Cc3cc(OC)c(OC)c(OC)c3)c2cc1C | 36.7% | 13.3% | 59.6% | -0.307% (active) | 25.8% | 130% | 24.9% | -9.62% (active) | -24.1% (active)
c1coc(CSc2ncnc3nc[nH]c23)c1 | 105% | 103% | 102% | 86.5% | 125% | 106% | 90.8% |  | 
COc1ccc(C2CC(c3cc(Cl)c(C)cc3OC)=NN2c2ccc(S(N)(=O)=O)cc2)cc1OC (stereo unspecified) | 95.8% | 80.6% | 87.4% | 59.1% | 113% | 84% | 112% |  | 
CC(=S)Nc1ccccc1 | 97.3% | 87.3% | 92.9% | 81.5% | 109% | 97.4% | 103% | 102% | 103%
COc1cc2ncnc(Oc3ccc(NC(=O)Nc4ccc(C5(C#N)CCCC5)cc4)c4ccccc34)c2cc1OC | 80.9% | 57.7% | 21.3% | 55.8% | 24.1% | 29.3% | 82.4% | 77.5% | 

SMILES | growth (SK-MEL-2 melanoma) | growth (EKVX NSCLC) | growth (SN12C renal) | growth (UO-31 renal) | growth (TK-10 renal) | growth (ACHN renal) | growth (A498 renal) | growth (CCRF-CEM leukemia) | growth (MOLT-4 leukemia)
COC(=O)c1oc2c(C(C)=O)c(OCCCN(C)C)ccc2c1C | 106% | 187% | 109% | 75.3% | 90.8% | 107% | 125% | -13.6% (active) | 85.8%
CCc1c2cc(Cl)ccc2n2cc(Cc3ccccc3)[nH]c(=O)c12 | 97.5% | 101% | 101% | 82.3% | 120% | 93.3% | 102% | 93.9% | 
O=C(C[n+]1cccc(Br)c1)c1ccc2c(c1)CCCC2 | 102% | 94.8% | 104% | 90.1% | 105% | 108% | 106% | 102% | 86.2%
O=C(Nc1ccccc1F)Nc1ccccc1Cl | 109% | 73.2% | 104% | 98.2% | 125% | 90.8% | 85.8% | 86.9% | 
O=C(CNc1cccnc1)Nc1ccc(C(=O)/C=C/c2ccc(Cl)cc2)cc1 | 84.4% | 95% | 88.7% | 77.7% | 106% | 101% | 86.9% | 26.6% | 
Cc1cc(NCCN(C(C)C)C(C)C)nc(/N=C(\N)Nc2ccc(Cl)c(C(F)(F)F)c2)n1 | -89.4% (active) | -17.5% (active) | -45.6% (active) | -90.9% (active) | -80.6% (active) | -81.1% (active) | -88.8% (active) | -68% (active) | -69.2% (active)
CCOC(=O)c1cnc2c(OC)ccc(OC)c2c1Cl | 127% | 115% | 110% | 88.3% | 106% | 100% | 91.8% | 5.54% (active) | 
c1ccc2nc(Cn3cc[n+](Cc4ccc5ccccc5n4)c3)ccc2c1 | 55% | 88.3% | 40.5% | 88% | 98.3% | 102% | 90.7% | 80% | 65.4%
O=C1C(SCCO)=C(SCCO)C(=O)N1c1ccc(-c2ccccc2)cc1 | -73.5% (active) | 129% | 72.4% | -96.5% (active) | -57.8% (active) | -99.5% (active) | 105% | -43.8% (active) | -33.6% (active)
CCCc1nn2c(CCC(=O)c3nc4ccc([N+](=O)[O-])cc4[nH]3)nnc2s1 | 87.5% | 95.6% | 101% | 80.7% | 133% | 102% | 123% | 109% | 
S=c1n(CNc2ccc(Cl)nn2)nc(-c2cc(Cl)cc(Cl)c2Cl)n1/N=C/c1ccc(Cl)cc1 | 84.1% | 91.3% | 103% | 80.8% | 113% | 107% | 121% | -32.8% (active) | 60.5%
CC/C(=C(\CC)c1ccc(OCCN(CC)CC)cc1)c1ccc(OCCN(CC)CC)cc1 | -8.16% (active) | 38% | 68.6% | 24.4% | 48.6% | 42.5% | 43.4% | 38.9% | 
CC1(C)N=C(N)N=C(N)N1c1ccc(F)c(C(F)(F)F)c1 | 54.4% | 65.2% | 47.4% | 41.8% | 65.5% | 36% | 93.1% | 20.8% | 
C/C(=N/NC(=O)Cn1c2ccccc2c2ccncc21)c1cccs1 | 96.6% | 103% | 104% | 94.5% | 127% | 103% | 86.5% | 91.1% | 83.1%
COc1cccc(/C=N/C(=S)NC2(C)C3CCC(C3)C2(C)C)c1O (stereo unspecified) | 82.1% | 102% | 100% | 53% | 85.9% | 69.9% | 73.2% | 57.3% | 63.8%
